# Test results from the supplement of paper PMC12632987.
# B1: usp_38_diff_out_18_28_380 (protein)
# chain: AEEERRRLEEELEALKAELDALITEATALATAKLEAHPDDAEVWALVDALFDALGAAAAALERARELLRAGAPPEEVRAALAEARAHIAEARALMAQLAA
# B2: usp_38_diff_out_18_28_381 (protein)
# chain: AEARRAELERRLEELLRELNELIDEATKLATEKLTEHPDDEEVWELVDRLFDELGRAAAHLREARELLRAGAPAEEVEKELREAEEHLKRAKELLKELEA
# B3: usp_38_diff_out_18_28_382 (protein)
# chain: AAAEREKLEAELKKLEAELNKLIDEATELATKKLTEHPDDEEVWKLVDELFDALGKAAAALNRARELLRAGGPAEEVKKALEEAEKYMKEAKKLMEELKK
# B4: usp_38_diff_out_18_28_383 (protein)
# chain: AEAERAELEKRLEELEKELNELIDEATEAATEKLEAEPDSEEVWELVDELFDELGKAAAKLREARELLRAGAPAEEVQKALEEAEEHLKRAKELLEELKE
# B5: usp_38_diff_out_18_28_384 (protein)
# chain: DAAERAALEKELEELRKRLDELIDRAVEAATAALEAHPDDEAVWALVDALFDTLGAAAAALNEARALLKAGGDPAEVKAALEEARKALAEAERLLAELEA
# B6: usp_38_diff_out_18_28_385 (protein)
# chain: MEEERKKLEEELEKLKKELDKLIDEAVELATAALEAHPDDEAVWALVDALFDALGAAAAALNRARELLKAGGDPEEVKKELDKARAALKEAKALLAELKA
# B7: usp_38_diff_out_18_28_386 (protein)
# chain: EEERRRELERELRELERRLDELIDEAVAAATEALEAHPDDEEVWALVDELFDTLGRAAAALREARELLRAGGPLEEVERALREAREALERAERLLAELKA
# B8: usp_38_diff_out_18_28_387 (protein)
# chain: MEKEREELKKELEELRKRLDELIDRATEEATRALTAHPDDEEVWELIDRLFDTLGEAAAALNRARELLRAGGPLEEVKKELEKARKALEEAERLLEELEA
# B9: usp_38_diff_out_18_28_388 (protein)
# chain: SEEEREELRERLEELEKRLDALIDEATAVATAALTAHPDSAEVQALVAELFDALGAAAAALRRARELLRRGGPLEEVREALEEAERHLEEAERLLAELRA
# B10: usp_38_diff_out_18_28_389 (protein)
# chain: AAAARAALEAELAALRAELDALIDEATELATRKLEEHPDDEEVWELVDRLFDALGRAAAHLEEARRLLREGGDLAAVQAELDAARAALAEAKRLLEELKA
# B11: usp_38_diff_out_18_28_390 (protein)
# chain: EEEERERLERRLRELERELDALIDEATAAITEALTAHPDDEEVWALVDALLDSLGRAAAALNEARRLLAEGGPLEEVERALEEAERHLREAKALLAELKA
# B12: usp_38_diff_out_18_28_391 (protein)
# chain: SSAERERLERELERLERELDELIDEATAVATEKLEEHPDDEEVWRLIDELFDALGRAARALSEARRLLREGGPPEEVERALEEARRHLERARELLEELKE
# B13: usp_38_diff_out_18_28_392 (protein)
# chain: MEEERERLERELEELRRRLDELIDEATAVATAKLEEHPDDEEVWALIDELFDALGAAAQALREARELLREGGDPEEVRRKLEEARRALEEAERLLAELKA
# B14: usp_38_diff_out_18_28_393 (protein)
# chain: SEERRKELEERLKALEAELDALITEATAVATERLEAHPDDEAVWELVDALFDALGAAAAALREARELLRAGGDLEEVEALLDQAEAALAEAKALLAELKA
# B15: usp_38_diff_out_18_28_394 (protein)
# chain: SAAERAALEAELAALEAELDALIDEATKAATEALTANPDSEEVWALVDALFDALGAAAAALRRARELLRAGGPLAEVQAALDEARKHLAEAKKLLKELKA
# B16: usp_38_diff_out_18_28_395 (protein)
# chain: MEEERAKLEEELKKLEKELNELIDRATAAATAALTAHPDDADVWALVDALFDSLGAAAYHLREARELLREGGPLEEVKKELEKAKEHLKEAKALLAELEA
# B17: usp_38_diff_out_18_28_396 (protein)
# chain: AEAERAALEKRLAELQKRLDALITEATAAATAALEAHPDDAAVWALVAQLFDALGAAAAALQRARELLRAGGPLEEVQAALDEAEAHLAQAEALLAELKA
# B18: usp_38_diff_out_18_28_397 (protein)
# chain: EEERREELERRLEELERELDALIREATEAATAALEAHPDSAEVWALVDALFDALGAAAAHLRRARELLREGGPLEEVERELEKAEAHLAEARALLAELKA
# B19: usp_38_diff_out_18_28_398 (protein)
# chain: SAAERAELEAELAALQKELDALITEATAAATAALTAHPDSAEVWALVDALFDHLGAAAAALREARRLLREGGPLEEVRAALAAAQAHLAEARALLAELKA
# B20: usp_38_diff_out_18_28_399 (protein)
# chain: EEEERRRLEEELRRLEEELDELIDEAVEAATKALTAHPGDEAVEALVRELFDHLGAAAAALREARELLRAGGDPEEVRRLLEEAREHLEKAREALKELKA
# B21: usp_38_diff_out_18_28_400 (protein)
# chain: MQEEIQKIIEENEKKTNELIDKYTELGEKAFLAYHEDPSNEELLEKLDELADALGKAAKKVNEMRENKNDPEKVKEYSKEFEEYYKKAEALMKEIEKLLA
# B22: usp_38_diff_out_18_28_401 (protein)
# chain: MEEEIEKKIKEAKEKTDEMIDEYVELGEQAFLKYHEDPSSEHLLELLNEAADALGKAAKAVNLMRENKDDPEKVEKELEKFKKYSEKAEKLFEEIKKELE
# B23: usp_38_diff_out_18_28_402 (protein)
# chain: MEEEIEKKIEEAEKRTDELIDEYVELGEKAFLKYHEDPSSEELLEKLDKLADELGKAAQAVNLMRENRDDPEKVEKEYAEFEKYYEKAKKLLEEIKKLLE
# B24: usp_38_diff_out_18_28_403 (protein)
# chain: MQEEVEKKIKEAEKKTDELIDKYTEAATAGFLKYAEDPSATELVEAVRAAADALGAAAQAVNEMKRNKDDPEKVEELLKKFEEAYKKAEEALKEIERLIA
# B25: usp_38_diff_out_18_28_404 (protein)
# chain: MMEEIQKKIEEAEKEADKLIDEYTKAATEAFLKYAEDPSATELVEAVNKAADALGEAAKAVNEMRRHKDDPEKVEKELKKFEEAKKKAEEALKEIKKLIA
# B26: usp_38_diff_out_18_28_405 (protein)
# chain: MQEEIEKKIEEAEKRTNELIDKYTEAATRAFEAYAEDPSKTELVKAINEASDALGKAAQAVNEMKRNKDDPEKVEKELKKFEEAYKKAEEAIAKIEELIA
# B27: usp_38_diff_out_18_28_406 (protein)
# chain: SSEEIEKKIEEAKEETDKLIDRYVEISTAAFLKYHEDPSSEELLKKVNELADALGKAAKAVNEMRENKDNEEKVEKYLEEYKKYSEEAEKLLEEIEKLIK
# B28: usp_38_diff_out_18_28_407 (protein)
# chain: MEEEIKEKIEEAKKRLDELIDRYVEIATKAFLKYHENPESKELLEKVRKLADELGKAAQAVNLMRENKDNEEKVEEELEKFEKHYEEAEKLLEEIEKLIK
# B29: usp_38_diff_out_18_28_409 (protein)
# chain: AKEEIEKKIEEAEKELDELIDEYVKISTEAFLKYHEDPSSKELLEAVNELADELGKAAQAVNEMRKNRDDKEAVEKQLKVFEEHKKKAEELLKKIKELIK
# B30: usp_38_diff_out_18_28_410 (protein)
# chain: KKEEIEKKIEEAEEELDKLIDEYVEVATEAFLKYHEDPSSEELLEKVRELADELGKAAKAVNEMRENKDNEEKVEEELEKFKKHKEEAEKLLKEVKELIK
# B31: usp_38_diff_out_18_28_411 (protein)
# chain: KKEEIQEKIKKAEEKLDKLIDKYVEISTKAFLKYHENPESKELLEAVDKLADELGKAAQHVNLMRENKDDEEKVEKELKEFEEHSKKAEELLKKVEELIK
# B32: usp_38_diff_out_18_28_412 (protein)
# chain: SAAAVQATIDQMKADLDALIDEANEVSEKAFLKYGEDPSSTELLAAVNELWDHLGAAAQAVNDARRNRDNEAAVAAKAAEFKKHADKAKEKIAEIKKLIA
# Target: T1, USP38, Q8NB14
# T1 chain: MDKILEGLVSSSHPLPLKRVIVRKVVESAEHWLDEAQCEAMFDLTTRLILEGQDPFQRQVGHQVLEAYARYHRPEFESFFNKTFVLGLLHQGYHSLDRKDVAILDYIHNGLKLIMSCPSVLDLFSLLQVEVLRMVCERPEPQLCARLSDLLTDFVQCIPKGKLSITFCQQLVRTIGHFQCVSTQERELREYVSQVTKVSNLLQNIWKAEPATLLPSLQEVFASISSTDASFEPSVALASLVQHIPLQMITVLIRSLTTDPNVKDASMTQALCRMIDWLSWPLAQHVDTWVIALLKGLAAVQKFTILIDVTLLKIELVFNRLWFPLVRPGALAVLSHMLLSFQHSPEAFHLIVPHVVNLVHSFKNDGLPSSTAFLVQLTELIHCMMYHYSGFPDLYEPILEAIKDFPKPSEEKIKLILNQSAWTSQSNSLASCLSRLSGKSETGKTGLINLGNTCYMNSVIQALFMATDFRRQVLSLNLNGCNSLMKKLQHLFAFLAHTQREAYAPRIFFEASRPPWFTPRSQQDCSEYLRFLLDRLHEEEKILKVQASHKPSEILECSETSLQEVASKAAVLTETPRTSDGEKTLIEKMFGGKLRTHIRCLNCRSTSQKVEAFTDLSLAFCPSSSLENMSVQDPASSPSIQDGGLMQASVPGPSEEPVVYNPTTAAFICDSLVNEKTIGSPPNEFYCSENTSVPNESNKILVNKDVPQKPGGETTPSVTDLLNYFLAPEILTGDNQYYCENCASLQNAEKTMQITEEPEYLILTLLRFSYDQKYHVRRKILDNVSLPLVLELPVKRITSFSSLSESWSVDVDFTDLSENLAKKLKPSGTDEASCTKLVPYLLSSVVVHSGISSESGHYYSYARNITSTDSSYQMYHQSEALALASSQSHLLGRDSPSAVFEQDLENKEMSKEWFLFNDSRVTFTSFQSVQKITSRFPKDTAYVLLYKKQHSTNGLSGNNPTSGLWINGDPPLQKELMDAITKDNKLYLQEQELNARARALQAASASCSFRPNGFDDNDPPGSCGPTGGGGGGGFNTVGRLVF
# Experiment: median log2 fold change of GCK-ALFA target abundance (FLAG IP / Myc IP barcode read proportion) (log2 ratio); each designed protein is fused to an ALFA-tag nanobody in HEK293 cells to bring the named protein to FLAG-tagged glucokinase (GCK); Myc marks an untargeted standard; higher = target protein stabilised (more abundant)
# Conditions: target protein: 3xFLAG-MCP-GCK-ALFA reporter; HEK293 landing pad (RPLP)
# In short: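 An ALFA-nanobody-fused binder library was recombined into HEK293 landing-pad cells and induced with 2 μg mL^−1 doxycycline. Cells were transfected with a plasmid expressing a FLAG-tagged target and a Myc-tagged standard. After 48 h, lysates underwent anti-FLAG and anti-Myc immunoprecipitation, and circular RNA barcodes were reverse transcribed, amplified and sequenced. Target abundance is the per-binder median log2 ratio of FLAG to Myc barcode read proportions. Barcodes needed ≥10^−7 proportion in both replicates, binders ≥3 barcodes per replicate, and a 10^−6 pseudocount was added; the two replicates were pooled.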
row,Binder,median log2 fold change
1,B1,-0.0972
2,B2,-0.371
3,B3,0.595
4,B4,-0.0589
5,B5,0.0029
6,B6,-0.282
7,B7,-0.0533
8,B8,-0.291
9,B9,0.11
10,B10,-0.314
11,B11,0.124
12,B12,-0.315
13,B13,-0.26
14,B14,-0.136
15,B15,-0.118
16,B16,-0.179

row,Binder,median log2 fold change
1,B17,-0.054
2,B18,-0.194
3,B19,0.000517
4,B20,-0.117
5,B21,-1.05
6,B22,-0.818
7,B23,0.282
8,B24,-0.0578
9,B25,-0.178
10,B26,0.0557
11,B27,0.0217
12,B28,-0.152
13,B29,-0.273
14,B30,-0.357
15,B31,-0.206
16,B32,-0.188
